# Only a selection was taken, and hits are over-represented in it overall.
# Pf apPOL block = Pf-apPOL DNA polymerase inhibition; inhibition, % at 10 µM; 210,000 compounds, 0.25% hits; Recombinant Pf-apPOL, molecular beacon fluorescence, 1.5 h; AID 1794808
# mHTT CaM bind = mHTT-calmodulin interaction abrogation; P42858; AlphaScreen His-mHTT/GST-CaM binding, luminescence; inhibition, % at 15 µM; 190,000 compounds, 3.6% hits; AID 1671202
# Hits are given with their value; 0 = inactive; - = no result shown. No stated cut-off is given here; in the data, active means inhibition above about 50%; inactive means the rest.
SMILES,Pf apPOL block,mHTT CaM bind
O=C(CN1C(=O)C(c2ccccc2)=NC12CCCCCC2)Nc1ccc(Cl)cc1,0,100
COc1ccc2c(c1OC)C(=O)OC2CC(=O)c1cccc(O)c1 (centres undefined),0,0
Cc1ccccc1-c1cc2c(c3c1ccn3C)C1CCC2C1 (centres undefined),0,0
O=C(CN(C1CCCCC1)S(=O)(=O)c1ccc(F)cc1)N1CCCC1,0,0
CN(C)c1cccc(C(=O)NCC2CCN(c3cc(-c4ccccn4)[nH]n3)CC2)c1,0,54.9
COc1ccccc1C(CCN(Cc1ccccc1)C(C)=O)c1ccc2c(c1)OCO2 (centres undefined),0,99
O=C(c1ccc(F)cc1)N1CCCCCC1,0,0
Cc1scc2nc(C(=O)NCc3ccc(F)cc3)nc(N(C)C)c12,0,87
CCCc1cc(C2CCCN2C(=O)Nc2ccc(OCC)cc2)no1 (centres undefined),0,0
Cc1noc(COC2CCN(C(=O)C3COc4ccccc4O3)CC2)n1 (centres undefined),0,0
COC[C@H]1CCCN1c1ccc2c(c1)O[C@H](COCc1ccccc1)CN([C@@H](C)c1ccccc1)S2(=O)=O,0,0
CCOc1cccc2cc(C(=O)Nc3nnc(-c4ccno4)o3)oc12,79,0
CN(C)c1cccc(C(=O)NCC2CCN(c3cc(-c4ccncc4)[nH]n3)CC2)c1,0,0
O=C(CN1C(=O)C(c2ccc(F)cc2)=NC12CCCC2)Nc1ccc(F)c(Cl)c1,0,100.0
O=C(CN1CCC2(CC1)N=C(c1ccccc1)C(=O)N2)Nc1cccc(C(F)(F)F)c1,0,96
O=C(c1ccc(F)c(F)c1)N1CCC(n2c(-c3ccco3)nc3cccnc32)C1 (centres undefined),0,71
NC(=O)C1(N2CCCCC2)CCN(C(=O)c2ccc(Cn3nnc4ccccc4c3=O)cc2)CC1,0,0
C=CCn1c(/C=C/c2ccco2)nc2ccccc21,0,0
Cc1ccc(Cn2nc(C)c(NC(=O)c3noc4c3CCCCC4)c2C)cc1,0,0
COc1ccc(OCCOc2ccc(/C=C3/C(=N)N4N=C(C)SC4=NC3=O)cc2OC)cc1,0,0
CCOc1ccc(CN2CCCC(C(=O)N3CCCC3)C2)cc1 (centres undefined),0,0
O=[N+]([O-])c1cc(C=Nc2ccc3nc(-c4cccnc4)oc3c2)ccc1Cl,0,0
CCOc1ccc(C2C(=O)c3ccccc3C2=O)cc1,0,0
Cc1nc2cc(N3CC(C(=O)NCc4ccc(OC(C)C)cc4)CC3=O)ccc2o1 (centres undefined),0,100.3
Cc1cc(C)c(S(=O)(=O)NCCC2CCN(C(=O)c3ccc(F)cc3)CC2)cc1C,0,56
SMILES,Pf apPOL block,mHTT CaM bind
O=C(NCC(=O)N1CC2CN(S(=O)(=O)c3cccc(F)c3)CC(C1)O2)c1ccccc1,0,0
CSC1=N/C(=C\c2ccc(N(C)C)cc2)C(=O)S1,0,0
COc1ccc(N=C2C(=O)N3c4c(cc(C)cc42)C(C)=CC3(C)C)cc1,0,72
c1cn(CCCNc2ncnc3nc[nH]c23)cn1,0,0
Cc1ccc(S(=O)(=O)N2C=Cc3ccccc3C2c2c[nH]c3ccccc23)c(C)c1 (centres undefined),0,55
Cc1ccc(-c2nc(N3CCOCC3)c3ccccc3n2)cc1,0,0
CCN(CC)C(=O)CC(c1cc(OC)c(OC)c(OC)c1)c1c(OC)cc(OC)c2ccc(=O)oc12 (centres undefined),0,0
COc1ccccc1C1=NN(C(=O)CN2CCCCC2C)C(c2ccc(C)cc2)C1 (centres undefined),0,72.1
Cc1ccc(CCNC(=O)c2c[nH]n3c(=O)c(Cc4ccccc4F)c(C)nc23)cc1,0,0
O=c1c2ccccc2nc(Sc2c([N+](=O)[O-])cc(C(F)(F)F)cc2[N+](=O)[O-])n1-c1ccc(F)cc1,0,-
Cc1ccccc1-n1nc2c(c1NC(=O)c1cc3ccccc3oc1=O)CSC2,0,0
COc1ccc(N2CC(c3nnc(NC(=O)c4ccccc4)o3)CC2=O)cc1 (centres undefined),0,0
Cc1ccn2cc(C(=O)N3CCN(C4CCN(C)CC4)CC3)nc2c1,0,0
C=CCNC(=O)Nc1nc(-c2ccc(OCCC)cc2)cs1,0,0
COc1ccc(C2C(S(=O)(=O)N(C)C3CCCCC3)CON2C)cc1 (centres undefined),0,0
NNc1nnc2c(n1)[nH]c1ccccc12,0,100.0
O=C(O)C1CCCc2ccccc21 (centres undefined),0,0
Cc1ccc(NC(=O)c2cnc(-c3ccc(C)cc3)nc2-c2ccncc2)cc1,0,0
COc1ccc(-c2csc(Nc3ccc(N)cc3)n2)cc1,0,87.7
COc1ccc(Nc2nccc(C3CCCN(C(=O)c4ccc(C#N)cc4)C3)n2)cc1 (centres undefined),0,0
Cc1ccccc1C1N(c2cccc(Cl)c2)C(=O)C2CCCN21 (centres undefined),0,0
COc1ccccc1CC(=O)N1CCCn2nc(-c3cccc(C)c3)cc2C1,0,0
COc1ccc(C(=O)N=C2C=C(C)C(=O)C(C)=C2)cc1,0,0
O=C(CC1CCN(C(=O)c2ccccc2)CC1)NCc1ccc(Cl)cc1,0,0
O=C(Nc1c2c(nn1-c1ccc([N+](=O)[O-])cc1)CSC2)c1c(F)cccc1F,0,0
SMILES,Pf apPOL block,mHTT CaM bind
CCOc1ccc(/C=C2/N=C(c3ccccc3[N+](=O)[O-])OC2=O)cc1,0,0
O=C1OC(c2cccc(F)c2)=N/C1=C\c1ccccc1Cl,0,0
Cn1ccnc1Sc1ccc([N+](=O)[O-])cc1C(=O)c1ccc(Br)cc1,0,0
O=C(Nc1nc2c(s1)CN(CC(=O)N1CCCc3ccccc31)CC2)c1cnccn1,0,63.2
COc1ccc(NC2CC(=O)N(c3cccc(OC)c3)C2=O)cc1 (centres undefined),0,0
CCn1cc(NC(=O)NCCc2c[nH]c3ccccc23)c2ccccc21,0,72
COCOCCn1cc(CN2CCS(=O)(=O)N(Cc3ccc(-c4ccc(Cl)c(Cl)c4)cc3)C(C(C)C)C2=O)nn1 (centres undefined),0,100
Clc1ncnc2c1ncn2C1CCCCO1 (centres undefined),-,75
OC(c1ccc2c(c1)OCO2)c1nccc2ccccc12 (centres undefined),0,0
COc1ccc(C(=O)CC2(O)C(=O)N(Cc3ccc(Cl)cc3)c3ccccc32)cc1[N+](=O)[O-] (centres undefined),0,100
CCCCC[C@@H](C)N1C[C@@H](COCc2ccccc2)Oc2cc(N3CC[C@@H](N(C)C)C3)ccc2S1(=O)=O,0,100.2
O=C(Nc1nnc(-c2ccno2)o1)c1ccc2c(c1)OCO2,0,96
Oc1c(C(Nc2ccccn2)c2ccc(Br)cc2)ccc2cccnc12 (centres undefined),0,94.0
CC1CCc2nn(CC(=O)Nc3c(F)c(F)c(F)c(F)c3F)cc2C1 (centres undefined),0,0
COc1ccc(C(=O)CC2(O)C(=O)Nc3ccccc32)cc1[N+](=O)[O-] (centres undefined),0,0
O=C(NCc1ccco1)c1ccc(CS(=O)(=O)Cc2ccccc2Cl)o1,0,0

# Source: PubChem
